# Experimental data reported in PubChem BioAssay AID1463 (National Center for Advancing Translational Sciences (NCATS), 2008).
# The campaign covered roughly 280,000 compounds. About 2,600 (0.93%) were called active. About 8% were inconclusive and are not listed. Shown is part of a subset that was picked to be rich in actives. Values without a mark were called inactive. Calls come from the whole dose curve; as a rule, active = well fitted curve in the direction sought with a large enough effect; inconclusive = small, poorly fitted or top-dose-only effect; inactive = flat fitted curve, though single readings scatter.
# Assay: Counterscreen qHTS for Inhibitors of Tau Fibril Formation, Fluorescence Polarization; note: nearly all actives have a fitted effect of over 55% in size
# Conditions: tau K18 P301L (four-repeat tau fragment) Alexa594 fluorescence, heparin fibrillization; series mostly up to 57.7 µM; activity change, negative = decrease: at the top concentration
# In short: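 Human K18 P301L tau (15 uM unlabeled plus 0.24 uM Alexa 594-labeled, final) in 100 mM sodium acetate pH 7 was mixed with compound and 20 uM heparin and incubated 6 hr at 37 C.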
# % is set by controls: 0 for no effect and ±100 for the full control effect; potency is the fitted concentration of half-maximal effect; tags give direction and shape of the fitted curve or compound fluorescence and quenching.
SMILES,"activity change, negative = decrease",Potency
COc1ccccc1Nc1c2c(nc3ccc(NC(=O)/C=C/c4cc(OC)c(OC)c(OC)c4)cc13)CCCC2,,10 µM [quencher] (active)
CCOc1cc(-c2cc(-c3ccc(OC)cc3)nc(N)c2C#N)ccc1O,-26%,
Fc1ccc(CN2CCc3nc(Nc4ccccc4)ncc3C2)cc1F,-25.3%,
CCN(CC)c1ccc(/C=N/Nc2nc(C)cc(C)n2)c(O)c1,2.1%,
O=C(CC1N=C2c3ccccc3N=C(SCc3cccc(Cl)c3)N2C1=O)NCc1ccc2c(c1)OCO2 (stereo not drawn),-27.4%,
Cc1ccc(S(=O)(=O)Nc2nc3ccccc3s2)cc1[N+](=O)[O-],-10.2%,
COc1ccc(-c2csc(NC(=O)c3ccc(N4C(=O)CCC4=O)cc3)n2)cc1OC,-6.64%,
CCc1ccc(CNC(=O)c2ccc(CS(=O)c3ccc(Br)cc3)o2)cc1 (stereo not drawn),-8.58%,
O=C(Nc1ccncc1)c1cc2ccccc2o1,-8.25%,
COc1ccc(C(=O)N2CCC(c3nc4ccccc4o3)CC2)cc1,5.71%,
Cc1cc(C)c(NC(=O)CN2C(=O)c3cccnc3Oc3ccc(Cl)cc32)c(C)c1,-15.1%,
O=C(CSCc1cnn(-c2ccccc2)c1-n1cccc1)NCc1ccccc1Br,-5.24%,
CCn1c2ccccc2c2cc(NC(=O)CNC)ccc21,-25.8%,
Cc1oc(-c2ccccc2)nc1Cn1c(SCc2cccc(C(F)(F)F)c2)nc2cccnc21,-22.8%,
COc1ccc(-c2[nH]ncc2CN(C)Cc2c(C)n[nH]c2C)c(OC)c1,-0.526%,
O=C1CN(C(=O)Nc2ccccc2C(F)(F)F)C(c2ccccc2)c2c(sc3c2CCCC3)N1 (stereo not drawn),-4.27%,
CCSc1ncnc2c(C#N)c3n(c12)CCCCC3,-3.57%,
CCOC(=O)C1CCCN(C(=O)c2ccc(-n3ccc4ccccc43)s2)C1 (stereo not drawn),-5.78%,
CC(C)Cn1c(C2CC(=O)N(c3ccccc3Cl)C2)nc2ccccc21 (stereo not drawn),-3.59%,
O=C(COc1ccccc1)NCc1ccc2c(c1)CCN2C(=O)c1ccc(F)cc1,-9.29%,
O=C(Cn1cc(SCc2cccc(Cl)c2)c2ccccc21)N1CCCCC1,-24.4%,

SMILES,"activity change, negative = decrease",Potency
O=C1c2ccccc2C(=O)N1CCc1nn[nH]n1,4.43%,
Cc1ccc(NC(=O)Nc2cccc(C(F)(F)F)c2)nc1,-3.63%,
COc1ccc(S(=O)(=O)c2cn(C)c3cc(N4CCCCC4)c(F)cc3c2=O)cc1,-3.74%,
O=C(Nc1ccccc1)Nc1nc2ccccc2s1,-24.8%,
CC(=O)COc1ccc2c(-c3ccccc3)cc(=O)oc2c1,-1.82%,
CCc1ccc(NC(=O)N2CCN(C(=O)c3nsc4ccccc34)CC2)cc1,-9.11%,
CC1(C)CN=C(N2CCN(c3ncnc4sc5c(c34)CCCC5)CC2)S1,2.38%,
O=C(CSc1nc(-c2cccc(F)c2)[nH]c1-c1ccccc1)Nc1ccc2c(c1)OCO2,,8.91 µM [quencher] (active)
CCc1ccc(NC(=O)Cn2nc(C)c([N+](=O)[O-])c2C)cc1,-4.39%,
C=C(C)COc1ccc(-c2n[nH]c(C)c2-c2ccccc2)c(O)c1,,15.8 µM [quencher] (active)
CC(=O)OC1=C(C(C)=O)N(Cc2ccccc2)S(=O)(=O)c2ccccc21,-6.98%,
Cc1nc(C)c(-c2csc(NCCc3ccccc3)n2)s1,-27.9%,
CCCC(=O)Nc1ccc(NC(=O)c2sc3ccccc3c2Cl)cc1,-3.72%,
O=C(Nc1c2c(nc3ccccc13)CCCC2)c1ccccc1Br,-1.32%,
COc1cc(/C=N/NC(=O)CCc2n[nH]c(=O)[nH]c2=O)ccc1O,4.76%,
CCc1ccc2nc3sc(C(=O)Nc4nnc(CC)s4)c(N)c3cc2c1,-25.2%,
CN(c1ccc(OCC(=O)OCC(=O)Nc2cccc([N+](=O)[O-])c2)cc1)S(=O)(=O)c1ccc(F)cc1,,10 µM [quencher] (active)
CCOC(=O)c1c(NC(=O)C(C)Sc2c[nH]c3ccccc23)sc2c1CCC2 (stereo not drawn),,7.94 µM [quencher] (active)
CCOc1ccccc1C(=O)NCc1ccc2c(c1)CCN2C(=O)c1ccc(F)cc1,-12.3%,
COC(=O)c1ccc(NC(=O)CCc2c(C)nn(-c3ccc(N4CCCC4)nn3)c2C)cc1,-12.2%,
Fc1ccc(C(Nc2ccc(Cl)c(C(F)(F)F)c2)c2nnc(-c3ccccc3)o2)cc1 (stereo not drawn),-22.3%,

SMILES,"activity change, negative = decrease",Potency
c1cnc(Nc2nc(-c3ccc4ccccc4c3)cs2)nc1,-6.05%,
Cc1ccc2onc(CC(=O)N3CCN(c4ccc(Cl)cc4)CC3)c2c1,2.99%,
CCOc1cccc(NC(=O)CSc2ncc(-c3ccc(Cl)cc3)[nH]2)c1,,11.2 µM [quencher] (active)
CCOc1cc(CNC(=O)c2sc3ncnc(N(C)C4CCCCC4)c3c2C)ccc1OC,-2.89%,
Cc1ccc(Oc2cc(NC(=O)CCCn3nc(C)c([N+](=O)[O-])c3C)cc([N+](=O)[O-])c2)cc1,,4.47 µM [quencher] (active)
CCOc1ccc(N(CC)C(=O)c2noc3c2COc2ccc(C)cc2-3)cc1,-0.276%,
CCCNC(=O)CCn1nc(-c2ccccc2)c2ccccc2c1=O,-6.14%,
CC(C)S(=O)(=O)c1csc(NC(=O)Nc2ccc(Cl)cc2)c1Cl,,25.1 µM [quencher] (active)
Fc1ccc(CSc2nc(NCc3ccccc3)c3ccccc3n2)cc1,-11.1%,
COc1ccc2nc(Nc3nc4ccc(NC(C)=O)cc4s3)sc2c1,,12.6 µM [quencher] (active)
Cc1ccc(Nc2ccc3cc(S(=O)(=O)N4CCCCC4)ccc3n2)cc1F,,7.08 µM [quencher] (active)
O=C(CSCc1cnn(-c2ccccc2)c1-n1cccc1)NCc1ccc(Cl)cc1,14.4%,
CCOC(=O)c1c(NC(C)=O)c2c3c(sc2n1Cc1c(C)cc(C)cc1C)CCCC3,1.76%,
Cc1csc(NC(=O)Nc2ccccc2[N+](=O)[O-])n1,-19.4%,
CCOC(=O)C1=C(C)N=C2c3ccccc3C(=O)C2C1c1ccc(Br)cc1 (stereo not drawn),,11.2 µM [quencher] (active)
COc1ccc(CCNS(=O)(=O)c2cc(-c3cc(C)no3)ccc2C)cc1OC,-9.75%,
Cc1ccc(-c2csc(-c3cc(C)on3)n2)cc1,-7.55%,
COCCNc1ccnc(-c2cccc(NS(C)(=O)=O)c2)n1,-11.8%,
COc1ccc(NC(=O)Nc2cccc(-c3noc(C)n3)c2)cc1,-19%,
Cc1cc([N+](=O)[O-])ccc1NC(=O)c1ccc(NC(=O)C(C)C)cc1,-6.04%,
Oc1ccc(N=Cc2sc3ccccc3c2Cl)cc1,,10 µM [quencher] (active)
